Tests used:
Assay in all cases: DAPPL (digital affinity profiling via proximity ligation, sequencing); 10 mM Tris-HCl pH 7.5, 50 mM NaCl, 1 mM DTT, 4% glycerol, room temperature, 30 min; GST-TFs on glutathione beads, 16-mer random dsDNA library, 0.1% formaldehyde crosslink after washing; high values mean tight binding
FEV = target: T1, FEV (Homo sapiens, UniProt Q99581 1-238); details: protein: recombinant; tags: N-terminal GST; dsDNA, one strand shown
T1 sequence: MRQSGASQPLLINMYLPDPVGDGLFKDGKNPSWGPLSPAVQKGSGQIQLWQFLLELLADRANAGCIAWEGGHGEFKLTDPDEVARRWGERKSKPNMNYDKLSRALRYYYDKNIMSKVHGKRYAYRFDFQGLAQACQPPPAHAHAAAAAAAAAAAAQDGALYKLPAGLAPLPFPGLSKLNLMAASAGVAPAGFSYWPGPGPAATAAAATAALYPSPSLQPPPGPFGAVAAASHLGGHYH
In short: (§1)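 Binding signal is each hexamer's read frequency for a factor divided by its frequency in the tag-only sample. The factors were GST-fused human transcription factors from yeast, captured on glutathione beads, DNA-barcoded and pooled with that sample. Pools were incubated with 200 nmole of a random double-stranded 16-mer DNA library in Tris/NaCl/DTT/glycerol buffer at room temperature for 30 min, then washed, crosslinked with 0.1% formaldehyde, proximity-ligated with BsaI/T4 ligase (1 h, 37 °C), PCR-amplified and sequenced on an Illumina NextSeq500.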

ETV5 = ETV5 (Homo sapiens, UniProt P41161 1-510); details: protein: recombinant; tags: N-terminal GST; dsDNA, one strand shown
Chain of ETV5 (P41161 whole entry): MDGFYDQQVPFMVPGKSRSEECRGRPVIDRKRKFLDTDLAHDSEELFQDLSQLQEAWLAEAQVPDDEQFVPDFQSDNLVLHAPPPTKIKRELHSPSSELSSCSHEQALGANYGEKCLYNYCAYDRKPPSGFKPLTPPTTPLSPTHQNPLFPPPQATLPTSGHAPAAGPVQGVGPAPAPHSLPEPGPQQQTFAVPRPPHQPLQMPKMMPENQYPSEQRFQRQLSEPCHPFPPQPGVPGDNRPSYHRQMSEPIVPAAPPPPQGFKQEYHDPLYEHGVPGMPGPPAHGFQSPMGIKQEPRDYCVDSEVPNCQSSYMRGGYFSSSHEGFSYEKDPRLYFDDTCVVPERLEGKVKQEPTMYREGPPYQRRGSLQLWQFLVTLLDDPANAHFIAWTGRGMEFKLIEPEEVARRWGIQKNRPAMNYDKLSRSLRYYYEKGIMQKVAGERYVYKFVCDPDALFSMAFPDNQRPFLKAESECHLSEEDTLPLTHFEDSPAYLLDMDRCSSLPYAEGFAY
In short: as §1

HSF1 = HSF1 (Homo sapiens, UniProt Q00613 1-529); details: protein: recombinant; tags: N-terminal GST; chain copies: 3; dsDNA, one strand shown
Chain of HSF1 (Q00613 whole entry): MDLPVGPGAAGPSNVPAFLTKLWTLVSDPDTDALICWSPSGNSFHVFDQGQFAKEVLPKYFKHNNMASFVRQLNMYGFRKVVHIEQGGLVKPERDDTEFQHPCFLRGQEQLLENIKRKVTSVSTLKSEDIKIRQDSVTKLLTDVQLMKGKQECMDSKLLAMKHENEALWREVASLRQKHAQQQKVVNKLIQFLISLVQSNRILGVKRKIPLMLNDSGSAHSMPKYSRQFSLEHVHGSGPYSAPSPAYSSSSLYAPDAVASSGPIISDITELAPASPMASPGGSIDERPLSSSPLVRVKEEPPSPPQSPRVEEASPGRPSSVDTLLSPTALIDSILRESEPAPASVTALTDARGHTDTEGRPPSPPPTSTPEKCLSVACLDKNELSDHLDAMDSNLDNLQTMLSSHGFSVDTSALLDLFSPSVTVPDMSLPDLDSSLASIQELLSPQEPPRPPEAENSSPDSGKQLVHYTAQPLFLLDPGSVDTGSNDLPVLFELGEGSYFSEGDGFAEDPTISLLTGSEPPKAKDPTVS
In short: as §1

SPIC = target: T2, SPIC (Homo sapiens, UniProt Q8N5J4 1-248); details: protein: recombinant; tags: N-terminal GST; dsDNA, one strand shown
T2 sequence: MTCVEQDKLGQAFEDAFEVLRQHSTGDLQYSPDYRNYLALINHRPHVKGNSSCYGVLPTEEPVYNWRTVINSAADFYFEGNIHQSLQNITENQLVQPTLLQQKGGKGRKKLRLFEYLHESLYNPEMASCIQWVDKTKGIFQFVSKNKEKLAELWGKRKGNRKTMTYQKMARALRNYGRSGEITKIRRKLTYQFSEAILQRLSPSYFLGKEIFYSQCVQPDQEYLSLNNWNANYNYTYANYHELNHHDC
In short: as §1

ELF4 = ELF4 (Homo sapiens, UniProt Q99607 1-663); details: protein: recombinant; tags: N-terminal GST; dsDNA, one strand shown
Chain of ELF4 (Q99607 whole entry): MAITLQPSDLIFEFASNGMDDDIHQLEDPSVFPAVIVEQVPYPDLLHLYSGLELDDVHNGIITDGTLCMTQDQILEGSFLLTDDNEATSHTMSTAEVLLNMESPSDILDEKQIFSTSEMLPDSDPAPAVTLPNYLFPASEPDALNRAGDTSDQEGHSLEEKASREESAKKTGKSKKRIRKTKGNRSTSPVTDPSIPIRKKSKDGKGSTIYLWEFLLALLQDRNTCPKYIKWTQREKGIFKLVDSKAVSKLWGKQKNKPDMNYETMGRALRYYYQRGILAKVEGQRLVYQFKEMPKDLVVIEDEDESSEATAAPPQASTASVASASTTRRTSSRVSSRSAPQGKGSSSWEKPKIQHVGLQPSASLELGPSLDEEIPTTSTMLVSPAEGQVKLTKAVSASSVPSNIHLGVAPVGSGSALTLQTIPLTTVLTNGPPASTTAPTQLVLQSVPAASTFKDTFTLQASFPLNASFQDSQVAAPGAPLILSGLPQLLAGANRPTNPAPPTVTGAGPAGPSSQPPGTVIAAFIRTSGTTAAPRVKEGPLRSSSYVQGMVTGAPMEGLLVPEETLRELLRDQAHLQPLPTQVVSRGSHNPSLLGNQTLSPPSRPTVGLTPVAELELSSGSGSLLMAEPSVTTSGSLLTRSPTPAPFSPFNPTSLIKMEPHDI
In short: as §1

ELK4 = target: T3, ELK4 (Homo sapiens, UniProt P28324-2 1-405); details: protein: recombinant; tags: N-terminal GST; dsDNA, one strand shown
T3 sequence: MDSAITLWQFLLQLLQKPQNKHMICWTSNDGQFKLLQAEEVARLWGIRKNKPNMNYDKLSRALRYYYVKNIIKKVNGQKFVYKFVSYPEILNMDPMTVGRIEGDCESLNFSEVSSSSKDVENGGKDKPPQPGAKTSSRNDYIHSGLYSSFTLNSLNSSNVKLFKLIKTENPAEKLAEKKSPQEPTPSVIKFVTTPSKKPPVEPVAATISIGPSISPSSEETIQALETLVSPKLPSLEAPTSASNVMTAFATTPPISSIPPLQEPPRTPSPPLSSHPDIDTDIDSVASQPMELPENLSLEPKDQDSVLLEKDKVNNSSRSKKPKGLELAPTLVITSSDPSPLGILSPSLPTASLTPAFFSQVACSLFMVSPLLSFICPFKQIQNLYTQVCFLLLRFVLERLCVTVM
In short: as §1

ETV2 = target: T4, ETV2 (Homo sapiens, UniProt O00321 1-342); details: protein: recombinant; tags: N-terminal GST; dsDNA, one strand shown
T4 sequence: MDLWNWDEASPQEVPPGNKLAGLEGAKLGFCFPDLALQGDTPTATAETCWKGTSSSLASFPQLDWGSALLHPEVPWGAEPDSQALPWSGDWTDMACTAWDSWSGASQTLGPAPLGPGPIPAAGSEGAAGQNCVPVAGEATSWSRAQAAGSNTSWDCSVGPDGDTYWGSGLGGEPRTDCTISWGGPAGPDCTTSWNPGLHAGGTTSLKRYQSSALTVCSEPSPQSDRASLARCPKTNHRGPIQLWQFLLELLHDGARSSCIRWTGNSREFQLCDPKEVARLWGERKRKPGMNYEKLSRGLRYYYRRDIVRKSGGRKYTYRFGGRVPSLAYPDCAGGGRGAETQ
In short: as §1

ELF3 = target: T5, ELF3 (Homo sapiens, UniProt P78545 1-371); details: protein: recombinant; tags: N-terminal GST; dsDNA, one strand shown
T5 sequence: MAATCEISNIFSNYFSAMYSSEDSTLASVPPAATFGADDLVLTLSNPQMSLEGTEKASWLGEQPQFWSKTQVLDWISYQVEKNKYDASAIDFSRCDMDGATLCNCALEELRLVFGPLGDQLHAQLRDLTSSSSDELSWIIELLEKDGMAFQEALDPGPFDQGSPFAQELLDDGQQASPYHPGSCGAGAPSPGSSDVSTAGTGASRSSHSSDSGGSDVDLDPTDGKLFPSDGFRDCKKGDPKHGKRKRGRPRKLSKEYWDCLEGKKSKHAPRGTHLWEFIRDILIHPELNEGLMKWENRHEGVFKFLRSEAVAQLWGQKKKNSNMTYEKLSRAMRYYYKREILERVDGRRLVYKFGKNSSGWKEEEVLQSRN
In short: as §1

CRX = CRX (Homo sapiens, UniProt O43186 1-299); details: protein: recombinant; tags: N-terminal GST; dsDNA, one strand shown
Chain of CRX (O43186 whole entry): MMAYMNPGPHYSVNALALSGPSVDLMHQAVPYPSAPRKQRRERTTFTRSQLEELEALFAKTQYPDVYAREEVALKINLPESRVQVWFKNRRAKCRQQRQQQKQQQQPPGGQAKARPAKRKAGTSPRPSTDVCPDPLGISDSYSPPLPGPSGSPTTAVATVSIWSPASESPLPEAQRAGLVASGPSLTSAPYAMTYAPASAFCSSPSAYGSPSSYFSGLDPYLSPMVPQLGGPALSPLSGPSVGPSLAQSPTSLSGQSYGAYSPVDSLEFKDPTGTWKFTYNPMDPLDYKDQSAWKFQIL
In short: as §1

ETV1 = ETV1 (Homo sapiens, UniProt P50549 1-477); details: protein: recombinant; tags: N-terminal GST; dsDNA, one strand shown
Chain of ETV1 (P50549 whole entry): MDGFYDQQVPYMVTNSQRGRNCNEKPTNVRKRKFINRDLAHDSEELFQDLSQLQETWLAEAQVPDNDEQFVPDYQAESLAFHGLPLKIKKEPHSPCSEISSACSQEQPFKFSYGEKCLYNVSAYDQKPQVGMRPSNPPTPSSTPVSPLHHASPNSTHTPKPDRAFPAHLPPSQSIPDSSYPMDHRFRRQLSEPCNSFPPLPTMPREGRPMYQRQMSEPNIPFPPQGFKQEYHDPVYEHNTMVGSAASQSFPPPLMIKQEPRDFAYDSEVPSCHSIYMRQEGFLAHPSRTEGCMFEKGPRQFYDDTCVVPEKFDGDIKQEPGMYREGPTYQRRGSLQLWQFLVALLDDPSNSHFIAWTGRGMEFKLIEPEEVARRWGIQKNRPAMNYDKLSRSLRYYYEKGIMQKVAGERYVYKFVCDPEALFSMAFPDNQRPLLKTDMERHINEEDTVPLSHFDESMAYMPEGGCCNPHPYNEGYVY
In short: as §1

GAAGCT was tested, and the binding signal (FEV) was 1.48 fold enrichment (6-mer frequency, TF over GST control), the binding signal (ETV5) was 1.62 fold enrichment (6-mer frequency, TF over GST control) and the binding signal (HSF1) was 1.74 fold enrichment (6-mer frequency, TF over GST control). The binding signal (SPIC) was 1.44 fold enrichment (6-mer frequency, TF over GST control), the binding signal (ELF4) was 1.49 fold enrichment (6-mer frequency, TF over GST control) and the binding signal (ELK4) was 1.69 fold enrichment (6-mer frequency, TF over GST control). The binding signal (ETV2) was 1.56 fold enrichment (6-mer frequency, TF over GST control), the binding signal (ELF3) was 1.47 fold enrichment (6-mer frequency, TF over GST control) and the binding signal (CRX) was 1.47 fold enrichment (6-mer frequency, TF over GST control). For the same sequence, the binding signal (ETV1) was 1.57 fold enrichment (6-mer frequency, TF over GST control).

— publication PMC7862700, “An all-to-all approach to the identification of sequence-specific readers for epigenetic DNA modifications on cytosine”
